Compound activity: PubChem BioAssay, several laboratories
sEH inh: blocks human soluble epoxide hydrolase activity; P34913; recombinant human sEH enzymatic activity assay; inhibition, % at 2 µM; 91,000 compounds, 0.34% hits; AID 707; in the data active = inhibition above about 80%
sEH act: increases human soluble epoxide hydrolase activity | 91,000 compounds, 0.04% hits | activation, % at 2 µM | P34913 | purified human sEH enzymatic activity, activator screen | AID 717; in the data active = activation above about 37%
HUVEC tox IL1B: HUVEC cytotoxicity counter-screen, IL-1B stimulated; HUVEC cell count loss, Hoechst imaging; cell count reduction, % at 2 µM; 94,000 compounds, 0.41% hits; AID 845;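 active = cell count reduction more than 3 SD above the screen-wide mean, cut at about 70% in these data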;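 note: normalized per plate to untreated control cells as the no-loss baseline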
IL1B NFkB inh: blocks IL-1B driven NFkB nuclear translocation in HUVEC cells; HUVEC IL-1B NFkB p65 nuclear translocation imaging; inhibition, % at 2 µM; 94,000 compounds, 0.43% hits; AID 796;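 active = inhibition above about 30% together with a positive call from visual inspection of the well image, limit read from the data; inconclusive = inhibition above a set limit but visual check negative; inactive = inhibition not above a set limit, visual check negative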;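 note: nuclear over cytoplasmic p65 intensity ratio measured by imaging; 0% = IL-1B stimulated DMSO wells and 100% = unstimulated DMSO wells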
Cav3 T inh: blocks human Cav3.2 T-type calcium channel | Cav3.2-expressing cells, Fluo-4 calcium fluorescence FDSS; stronger effect = lower value | B-score at 10 µM | 100,000 compounds, 4% hits;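 active = single-dose well whose peak fluorescence ratio is a statistical outlier from its plate by either plate-standardised score or position-corrected B-score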
NFkB transloc pot: enhances IL-1B driven NFkB nuclear translocation; HUVEC IL-1B NFkB p65 nuclear translocation imaging; activation, % at 2 µM; 94,000 compounds, 0.3% hits; AID 819;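 active = activation above 40%, about the mean plus 3 SD, also judged a hit on visual image review; inconclusive = activation above 40% but not a hit on visual review; inactive = activation not above 40% and no visual hit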;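 note: percent activation is computed from the nuclear over cytoplasmic p65 intensity ratio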
* hit, by the source's call; ? = inconclusive; . = no result given. Shown are actives, neighbours in structure and some others; about 4.6% of the full set was active somewhere.

SMILES	sEH inh	sEH act	HUVEC tox IL1B	IL1B NFkB inh	Cav3 T inh	NFkB transloc pot
Cc1oc(-c2ccc(Cl)cc2)nc1CN1CCC(C(=O)NCc2ccco2)CC1	4	-2	-11	-6	-2.9	6
CC1C(c2ccccc2)N(C)C(c2ccccc2)CC1(O)c1ccccc1 (centres undefined)	6	-5	-31	-4	-6.8*	0
Cc1nc(NC(=O)CSc2nc3cccnc3n2Cc2ccccc2)sc1C	-8	7	0	-4	-1.4	3
COc1ccc(C(=O)NCCCc2nc3ccccc3n2Cc2cc(C)ccc2C)cc1OC	.	.	.	.	-1.3	.
Cc1ccc(-c2nn(-c3ccccc3)cc2/C=N/NC(=O)CSc2nnc(C)n2-c2ccccc2)cc1	8	-5	7	1	-4.5*	-1
N/C(=N\OS(=O)(=O)c1ccc(Br)cc1)c1ccncc1	-12	12	-19	35*	0.68	-35
O=C/C(=C\Nc1ccc(Cl)cn1)c1nc2cc(Cl)ccc2o1	-2	4	-8	-50	-1.2	50*
O=C(O)C1CC(c2cccc(Br)c2)=NO1 (centres undefined)	-3	5	1	-7	0.095	7
O=C(Nc1ccccc1N1CCOCC1)c1ccc2ccccc2n1	2	-2	-8	-13	0.54	13
Cn1cccc1/C=C1\CC(C(C)(C)C)C/C(=C\c2cccn2C)C1=O (centres undefined)	4	-6	-14	-10	-9.1*	10
CCCN(CCC)S(=O)(=O)c1ccc(NS(C)(=O)=O)cc1	6	-4	-35	6	-0.54	-6
O=C(Nc1nnc(-c2ccc3c(c2)CCCC3)o1)C1CCCCC1	0	3	5	5	0.3	-5
COc1ccc(Cc2nn3c(-c4ccccc4OC)nnc3s2)cc1	.	.	.	.	-1.4	.
CCOc1ccc(OCC)c(NC(=O)C2CCCN2S(=O)(=O)c2cccc3cccnc23)c1 (centres undefined)	.	.	-10	-15	0.29	15
Cc1cc(NC(=O)COc2ccc3oc4ccccc4c3c2)no1	5	-1	14	5	0.44	-5
O=C(COC(=O)CCc1ccc(S(=O)(=O)N2CCCCC2)cc1)Nc1ccc2c(c1)OCO2	.	.	.	.	-5.5*	.
CCCCCCC(=O)N(O)C1CC(=O)N(c2ccc(Br)cc2)C1=O (centres undefined)	2	-4	12	-48	-0.94	48*
CC(C)Cn1cnc2c(c(-c3ccccc3)c(-c3ccccc3)n2Cc2ccco2)c1=N	13	-12	-25	-4	-8.3*	4
Cc1ccc(C)c(S(=O)(=O)NCc2ccc(C(=O)N3CCN(C)CC3)cc2)c1	9	-10	-23	-22	0.6	22
CCS(=O)(=O)NCC(c1cccnc1)N1CCN(c2ccccc2OC)CC1 (centres undefined)	.	.	.	.	0.3	.
CCCn1c(NCc2cc(OC)ccc2OC)nc2ccccc21	.	.	-22	-33	-4.8*	33
Cc1oc2c(C)c(O)ccc2c(=O)c1-c1ccc2ccccc2n1	13	-13	4	-3	0.85	3
Cc1[nH]c2ccccc2c1C1(O)C(=O)N(C(C)C)c2ccccc21 (centres undefined)	-23	20	15	-3	-2.9	3
CCc1ccc(OCCNC(=O)c2cccs2)cc1	-7	8	-15	-12	-5.9*	12
Cc1ccc(C(C)NC(=O)C2CCCO2)cc1C (centres undefined)	17	-17	-15	-8	-5.4*	8
SMILES	sEH inh	sEH act	HUVEC tox IL1B	IL1B NFkB inh	Cav3 T inh	NFkB transloc pot
COc1cccc2c(=O)n(CC(=O)N3CCC(C)CC3)ccc12	16	-16	-14	9	1.4	-9
CCOc1ccc(N(CC(=O)Nc2ccc(C)c(C)c2)S(=O)(=O)c2c(C)noc2C)cc1	.	.	.	.	-4.9*	.
Cc1cccc(-c2nnc(SCc3nc4ccccc4[nH]3)n2Cc2ccco2)c1	38	-39	13	6	-4.8*	-6
COc1cc(Cl)cc(NC(=O)CCN2CCN(C)CC2)c1	-2	2	6	6	-0.019	-6
CC1=NNC(=O)/C1=C\c1cn(-c2ccccc2)nc1-c1ccc(Cl)cc1	10	-10	25	71*	-0.094	-71
Cc1cccc(C(=O)NNC(=O)C2CCCO2)c1 (centres undefined)	9	-7	-31	7	0.078	-7
C=CCOc1c(Br)cc(CNc2ccc(NC(=O)CCC)cc2)cc1OCC	-9	8	12	4	-5.4*	-4
Cc1cc(C)c(S(=O)(=O)c2ccccc2)c(OC(=O)c2ccc(Cl)cc2Cl)n1	19	-20	6	-5	1.5	5
CC(C)OC(=O)NCCOC(=O)Nc1ccc(Cl)c(Cl)c1	-4	6	-2	9	-7*	-9
COc1ccccc1C(=O)Nc1ccc(S(=O)(=O)N2CCc3ccccc32)cc1	-9	7	-107	-11	-1.4	11
CN1/C(=C\C(=O)COC(=O)CN2C(=O)C3CC=CCC3C2=O)C(C)(C)c2ccccc21 (centres undefined)	1	1	-55	-23	0.51	23
CCOC(=O)/C(=C\c1cccnc1)C(=O)c1cc(C(C)=O)c(Nc2ccccc2)s1	3	-7	-5	-1	4.1*	1
CCC(C)Sc1nc2c(c(=O)[nH]c(=O)n2C)n1C (centres undefined)	8	-9	91*	-7	.	7
CC(C)Nc1nc(NC(C)C)nc(N(C#N)CCOc2ccc(Cl)cc2Cl)n1	-6	9	-16	-7	-5*	7
O=C(O)C1=C[C@H](c2csc3ccccc23)C[C@H](OCc2ccc(CO)cc2)O1	.	.	.	.	1.5	.
O=C(CSc1nnc(COc2ccccc2)n1-c1ccccc1)c1cccs1	.	.	.	.	-6.9*	.
O=C(O)c1cc(-c2cccs2)nc2cc3c(cc12)OCCO3	.	.	.	.	0.0092	.
Cn1cccc1C(=O)NC(=O)CSc1nnc(C2CC2)n1-c1ccccc1	2	-2	-145	-10	-0.061	10
O=C(Cn1c(-c2cscn2)nc2ccccc21)Nc1ccc2ccccc2c1	.	.	-10	-16	-4.8*	16
Cc1cc(C)c2nc(SCc3ccc([N+](=O)[O-])cc3)nc(C)c2c1	-3	3	-14	1	-0.0066	-1
O=S1(=O)CCC(N=Cc2cc(Br)ccc2O)C1 (centres undefined)	-12	10	0	-5	-12*	5
O=c1cc(N2CCCCC2)nc2n1CCCS2	-8	7	-8	9	0.57	-9
O=C(CS(=O)(=O)c1cccc(C(F)(F)F)c1)Nc1ccccc1Cl	-3	5	-1	-11	-0.19	11
CCSc1nnc(NC(=O)CSc2nccn2-c2cccc(C)c2C)s1	-9	10	-7	7	-7.1*	-7
C=CCn1c(Cc2csc(N)n2)nnc1SCC(=O)Nc1ccc(C(=O)OCC)cc1	9	-6	-21	2	-0.32	-2
COc1ccccc1OCC(=O)N(Cc1nc(-c2ccc(Cl)cc2)no1)C(C)C	.	.	23	-5	-5*	5
CC1CCCN(c2nc3c(c(=O)[nH]c(=O)n3C)n2CCCc2ccccc2)C1 (centres undefined)	.	.	.	.	-5.6*	.
CCOC(=O)C1=C(C)N(C)C(=O)NC1c1ccc(C)s1 (centres undefined)	5	-3	-6	2	0.022	-2
c1csc(C(c2nnnn2C2CCCCC2)N2CCN(c3nc4ccccc4s3)CC2)c1 (centres undefined)	-2	6	-19	10	-3.8*	-10
